The values below come from PubChem BioAssay (NCI).

About 83,000 compounds went through this panel and 20% of them were active in at least one assay; those are over-represented in the sample as a whole.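 The test compound was applied at a single concentration to cells in 96-well plates for 48 hours, and percent growth was recorded.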 A number with no mark means an inactive call. The source made the active and inactive calls.

The test deals with SNB-75 CNS. As to the kind of experiment: NCI-60 one-dose screen, 48 h (100 = growth as untreated, 0 = no growth, -100 = all killed). The following applies: 10 µM unless noted. How it is done:
Growth inhibition of the SNB-75 human tumor cell line is measured as a screen for anti-cancer activity. Cells are grown in 96 well plates and exposed to the test compound for 48 hours. Compounds are tested at a single concentration, which is 10^-5 M for most compounds. The reported endpoint is percent growth (GI% or GIPRCNT), where numbers from 0 - 100% represent growth inhibition, and numbers from -100% - 0 represent cell death. For example, a value of 40 represents 60% growth inhibition. A value of 0 means no net growth occurred over the course of the experiment. A value of -40 indicates 40% of cells at the beginning of the experiment died by the end of the experiment. A value of -100 means all cells are dead at the end of the experiment.
NCI-60 Human Tumor Cell Lines Screen was performed using the standard one-dose NCI protocol, which is described in more detail at https://dtp.cancer.gov/discovery_development/nci-60/default.htm.
Compounds with GIPRCNT values below 10 were considered active. Activity score was based on GIPRCNT using the following formula: […]
Score is 0 for GIPRCNT values of 100 or above, 50 for GIPRCNT values of 0, and 100 for GIPRCNT values of -100.
With `NS(=O)(=O)c1cccc(Nc2nc(SCC(=O)c3ccc(Cl)cc3)nc3ccccc23)c1`, the growth was 33.6%.
For the molecule `Oc1c(Cl)cc(Cl)c2ccc(CN3CCCCC3)nc12`, the growth is 83.3%.
For the molecule `COc1cccc(-c2nn(-c3ccccc3)cc2-c2ccnc(N3CCN(C(=O)c4ccccc4)CC3)c2)c1`, the growth is 65.9%.
As to `O=C1Nc2cc(Cl)ccc2/C1=C\c1ccc(OCc2ccc([N+](=O)[O-])cc2)cc1`, the growth is 57.5%.
With `O=C(CSc1nccc(=O)[nH]1)Nc1ccc(-c2nc3ccccc3[nH]2)cc1`, the growth was 122%.
`O=C1C2=C(C(=O)c3c(O)cccc31)C(c1ccco1)c1sc(=O)[nH]c1S2` (stereo not given): the growth was 32.4%.
For the molecule `Cc1nc(-c2cc3ccccc3oc2=O)ccc1C(=O)/C=C/c1ccccn1`, the growth was 56.3%.
As for `Fc1ccc(-c2cc3nc(C(Cl)Cl)nc(-c4ccc(Cl)cc4)n3n2)cc1`, the figure is -2% (active).
For the molecule `O=[N+]([O-])c1ccc(O)c2ncccc12`, the growth is 48.5%.
Consider `CC(C)(C)Nc1nc2c(OCCc3ccccc3)cccn2c1-c1ccccc1Cl`, for which the growth was 34.5%.
As for `Cc1cccc(/C=C/c2nn3c(-c4ccco4)nnc3s2)c1`, the figure is 100%; as for `OC1CCN(CCCOc2c3ccccc3nc3c2oc2ccccc23)CC1`, -1.06% (active); as for `CCOC(=O)c1sc(NCC(=O)Nc2cccc([N+](=O)[O-])c2)c(C(=O)OCC)c1C`, -37.6% (active).
The same measure for `C=CCSc1ccc2c(c1)C(N1CCNCC1)=Nc1ccccc1O2`: 79.8% [8.25 µM].
`Fc1ccc(-c2cc3nc(C(Cl)Cl)nc(-c4ccccc4)n3n2)cc1`: the growth was -30% (active).
Take `O=C(N/N=C/c1ccco1)c1[nH]c2ccc(Br)cc2c1-c1ccccc1`: the growth is 31.7%.
Turning to `Cc1sc2c(c1C)c(=O)nc1c(-c3nc(-c4ccc(F)cc4)no3)n[nH]n12`, the growth was 85.7%.
As for `CN1CCc2c(sc3ncnc(N/N=C/c4ccc(Cl)c(Cl)c4)c23)C1`, the figure is 79.5%; as for `Cc1nc2cnc(N)c(C#Cc3cncc(C(=O)Nc4ccc(Cl)c(C(F)(F)F)c4)c3)c2nc1C`, 44.6%.
As for `CC(C)(C)Nc1nc2c(OCCc3ccccc3)cccn2c1-c1ccc(Cl)cc1`, the figure is 51.7%; as for `Cc1ccc(-c2nc(C(Cl)Cl)nc3cc(-c4ccccc4)nn23)cc1`, -3.07% (active); as for `CC1=C(C)C(=O)C(Nc2cccc(C(F)(F)F)c2)=C(Cl)C1=O`, 66.5%.
As for `Nc1cc(-c2c[nH]c3ccccc23)nc2cc(-c3c[nH]c4ccccc34)nn12`, the figure is 82.5%; as for `NC(=O)c1cc(-c2ccc3ncnc(N4CCc5cc(F)c(Cl)cc54)c3c2)cnc1N`, -25% (active); as for `Cc1c(Nc2nnc(SCC(=O)Nc3sc4c(c3C#N)CCCC4)s2)c(=O)n(-c2ccccc2)n1C`, 127%.
`CC(=O)Oc1ccccc1C(=O)Nc1ccc(C(=O)/C=C/c2ccncc2)cc1`: the growth was 48.4%.
`CCCC(=O)NC(c1ccc2c(c1)OC(F)(F)O2)c1cc(C)c2cccnc2c1O` (stereo not given): the growth is 40.4%.
`COc1ccc(N/N=C/c2c(-c3ccc(S(C)(=O)=O)cc3)nc3ccccn23)cc1`: the growth was 62.6%.
As to `C#C[C@]1(O)CC[C@H]2[C@@H]3CC=C4c5sc(-c6ccc(F)cn6)nc5CC[C@]4(C)[C@H]3CC[C@@]21C`, the growth is -13.2% (active).
As for `CC(=NNc1ncnc2ccccc12)c1ccc(S(C)(=O)=O)cc1`, the figure is 103%; as for `CN(C)c1ccc(/C=c2\sc3nc4ccccc4n3c2=O)cc1`, 105%.
For the molecule `Cn1c(SCC(=O)c2cccs2)nc2ccccc2c1=O`, the growth is 88.7%.
Take `COc1ccccc1/C=C/C=N/NC1=NC2C(S1)N(C)C(=O)N2C` (stereo not given): the growth is 18.5%.
`O=C(N/N=C/c1ccc([N+](=O)[O-])o1)c1[nH]c2ccc(Br)cc2c1-c1ccccc1`: the growth was 17.7%.
As for `CS(=O)(=O)c1ccc(-c2nc3ccccn3c2/C=N/Nc2nc(-c3ccc(Cl)cc3)cs2)cc1`, the figure is 120%; as for `NS(=O)(=O)c1cccc(Nc2nc(SCC(=O)c3ccc([N+](=O)[O-])cc3)nc3ccccc23)c1`, 45.9%.
Turning to `COc1cc(-c2nc3ccc(-c4nnc(SCC(=O)Nc5ccc(C(C)=O)cc5)o4)cc3[nH]2)cc(OC)c1OC`, the growth was 96.6%.
For the molecule `COC(=O)C(Cc1ccccc1)NS(=O)(=O)/N=C1\NC(=O)NC1=C(Cl)Cl` (stereo not given), the growth was 106%.
Take `CN1C(=S)N(C)C2C1NN=C1SC(c3ccccc3)=CC(=O)N12` (stereo not given): the growth is 115%.
`CNC(=O)c1cc(-c2ccc(NC(=O)Nc3ccc(N4CCOCC4)c(C(F)(F)F)c3)cc2)nc2cccnc12`: the growth was 67.6%.
